Reference: PubChem BioAssay (NCI)
Compounds without any hit were thinned out: in the full panel of roughly 83,000, 20% have a hit.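 48-hour exposure, single concentration, 96-well plates; percent growth endpoint where 0 means no net growth. Active: below 10.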 Unmarked numbers belong to inactive results. Activity calls are given as the source filed them.

The compounds below were run on OVCAR-3 ovarian (assay: NCI-60 one-dose screen, 48 h (100 = growth as untreated, 0 = no growth, -100 = all killed)). Conditions: 10 µM unless noted.
Method: Growth inhibition of the OVCAR-3 human tumor cell line is measured as a screen for anti-cancer activity. Cells are grown in 96 well plates and exposed to the test compound for 48 hours. Compounds are tested at a single concentration, which is 10^-5 M for most compounds. The reported endpoint is percent growth (GI% or GIPRCNT), where numbers from 0 - 100% represent growth inhibition, and numbers from -100% - 0 represent cell death. For example, a value of 40 represents 60% growth inhibition. A value of 0 means no net growth occurred over the course of the experiment. A value of -40 indicates 40% of cells at the beginning of the experiment died by the end of the experiment. A value of -100 means all cells are dead at the end of the experiment.
NCI-60 Human Tumor Cell Lines Screen was performed using the standard one-dose NCI protocol, which is described in more detail at https://dtp.cancer.gov/discovery_development/nci-60/default.htm.
Compounds with GIPRCNT values below 10 were considered active. Activity score was based on GIPRCNT using the following formula: […]
Score is 0 for GIPRCNT values of 100 or above, 50 for GIPRCNT values of 0, and 100 for GIPRCNT values of -100.
In the case of `COc1ccccc1/C=C/C(=O)c1nnn(-c2ccc(C(=O)O)cc2)c1C`, the growth is reported as 89.2%.
`Cc1ccc(/C=C/CC(=O)Nc2ccc(C(=O)Nc3ccc(F)cc3N)nc2)cn1` was tested, and the growth was 59%.
Work on `C[C@H]1[C@H](C)CC[C@]2(COC(=O)c3cccnc3)CC[C@]3(C)C(=CC[C@@H]4[C@@]5(C)CCCNC(C)(C)[C@@H]5CC[C@]43C)[C@H]12` yielded a growth of 68.4%.
`CC1=CC(=O)CC(C)(C)[C@@]1(O)/C=C/C(C)=C\C(=O)O` was tested, and the growth was -19.5% (active).
For `O=C1/C(=C/c2ccccc2[N+](=O)[O-])Oc2ccc(O)cc21`, the growth was -18.9% (active).
`Cc1cc(NS(=O)(=O)c2ccc(-c3cnc(C4CC4)o3)cc2)ccc1I` was tested, and the growth was 8.32% (active).
For `CC1OC(O[C@@H]2C(O)C(CO)OC(O[C@H]3COC(O[C@H]4CC[C@]5(C)[C@H]6CC[C@]78OC[C@@]9(CC[C@](C)(C=O)C[C@H]97)[C@H](O)C[C@@]8(C)[C@]6(C)CC[C@H]5C4(C)C)[C@@H](OC4OC(CO)[C@@H](O)[C@@H](O)[C@@H]4O)[C@@H]3O)[C@H]2OC2OC[C@@H](O)[C@@H](O)[C@@H]2O)[C@@H](O)[C@@H](O)[C@H]1O` (stereo not given in full), the growth was 79.4%.
With `CCCCCCNC(=O)Oc1ccc(/C(=C(/C)c2ccc(OC)cc2)c2ccc(OCCN3CCCC3)cc2)cc1` the growth was 89.8%.
With `O=C(Nc1ccc(F)cc1)c1cc(-c2ccc(F)cc2F)ccc1O` the growth was 6.06% (active).
For `O=C1c2c(O)cc(O)cc2O[C@@H](c2ccc(O)cc2)[C@@H]1c1c(O)cc(O)c2c(=O)cc(-c3ccc(O)c(O)c3)oc12`, the growth was 106%.
With `CN1CCN(c2ccc(NC(=O)Nc3ccc4c(ccn4-c4cccc(C(N)=O)n4)c3)cc2C(F)(F)F)CC1` the growth was 102%.
In the case of `CCOC(=O)/C=c1\sc2n(c1=O)C1C(NN=2)N(CC)C(=O)N1CC` (stereo not given), the growth is reported as 14.8%.
In the case of `O=S(=O)(Nc1ccc(C2CC2)cc1)c1ccc(-c2cnc(C3CC3)o2)cc1`, the growth is reported as 53.2%.
Work on `CCOC(=O)C1=C(C)N=C2Sc3ccccc3N2C1c1ccccc1` (stereo not given) yielded a growth of 98.4%.
`N/C(=N\OC(=O)CSc1nc2ccccc2s1)c1ccc(Cl)cc1` gave a growth of 111%.
With `Cc1cc(Cl)cc(NS(=O)(=O)c2ccc(-c3cnc(C4CC4)o3)cc2)c1` the growth was -24.3% (active).
`CC(=O)Nc1nc2c(s1)C1=CC[C@H]3[C@@H]4CC[C@H](C(C)=O)[C@@]4(C)CC[C@@H]3[C@@]1(C)CC2` gave a growth of 74.8%.
For `CC(=O)Nc1ccc(NC(=O)Nc2cccc(-c3nc(-c4ccc(NC(=O)c5cccnc5)cc4Cl)no3)c2)cc1C(F)(F)F`, the growth was -63.7% (active).
`CC(=O)c1ccc(NC(=O)COc2ccc(C3SCC(=O)N3c3ccc(Br)cc3)cc2)cc1` (stereo not given) gave a growth of 121%.
Work on `O=C(CSc1nnc(-c2cccs2)n1-c1ccccc1)Nc1ccc(F)cc1` yielded a growth of 111%.
Work on `Cc1nn(-c2ccc(Br)cc2)c2nc(CCl)[nH]c(=O)c12` yielded a growth of 116%.
`O=c1c2ccccc2nc(COc2ccccc2)n1/N=C/C=C/c1ccccc1` showed a growth of 103%.
For `O=S(=O)(Nc1cc(Cl)cc(Cl)c1)c1ccc(-c2cnc(C3CC3)o2)cc1`, the growth was 17.2%.
`CSc1ccc(/C(=N/N=C(N)N)c2ccccc2)cc1` was tested, and the growth was 2.28% (active).
`COc1ccc(NC2=C(Cl)C(=O)C(C)=C(C)C2=O)cc1` was tested, and the growth was 101%.
With `Cn1c(SC(C(=O)Nc2ccc(F)cc2)c2ccccc2)nc2ccccc2c1=O` (stereo not given) the growth was 114%.
For `O=S(=O)(Nc1ccc(-c2nc(-c3cccc(O)c3)c(-c3ccnc(Br)c3)[nH]2)cc1)c1ccccc1`, the growth was 32.1%.
`CC[C@H](C)[C@H]1NC(=O)[C@@H]([C@H](O)C(C)C)NC(=O)[C@@H](C)N(C)C(=O)[C@H](C)N(C)C(=O)[C@H](CC(C)C)NC(=O)[C@H](CC(C)C)N(C)C(=O)[C@H](C)N(C)C1=O` was tested, and the growth was 6.47% (active).
`N#C/C(=C\c1ccc(Cl)cc1Cl)C(N)=O` showed a growth of 109%.
With `CCC(CC)N1C(=O)/C(=c2\sc3n(c2=O)C2C(NN=3)N(CC)C(=O)N2CC)c2ccccc21` (stereo not given) the growth was 7.62% (active).
In the case of `COc1cc(-c2noc(C[C@@H](NC(=O)OCc3ccccc3)C(C)C)n2)cc(OC)c1OC`, the growth is reported as 110%.
Compound `COC1=C(c2ccccc2)C(=O)C(OC)=C(c2ccccc2)C1=O` has a growth of 72.6%.
For `Cc1cc(O)c2c(c1)C(=O)C(c1c(C)cc3c(c1O)C(=O)C=CC3=O)=CC2=O`, the growth was 23.4%.
`NC(=S)N/N=C(/C=C/c1cn(-c2ccccc2)nc1-c1ccc(Cl)cc1)c1cc2ccccc2oc1=O` was tested, and the growth was 14.8%.
For `O=C(CN1C(=O)CSC1=O)Nc1ccc(C(=O)/C=C/c2cc3ccccc3nc2Cl)cc1`, the growth was 87.4%.
For `CCOC(=O)c1c(NC(=O)c2ccc(F)cc2F)sc2c1CCC(=O)C2`, the growth was 113%.
For `CCNCc1c(-c2cccc(OC(F)(F)F)c2)[nH]c2ccc(N3CCCC3)cc2c1=O`, the growth was -6.81% (active).
`Cc1cc(O)c(=O)cc2c1C[C@H]1CC(C)(C)/C=C/C[C@]3(C)Oc4cc(=O)c(O)cc(C)c4C[C@H]3C[C@H](O)[C@@]1(C)O2` gave a growth of 14.5%.
`CCOC(=O)c1c(NCC(=O)Nc2ccc(Br)cc2)sc2c1CCCC2` gave a growth of 10.3%.
`O=C(CCCCCCN1CC(=O)N2[C@@H](c3cccc(Cl)c3)c3[nH]c4ccccc4c3C[C@H]2C1=O)NO` was tested, and the growth was 36.3%.
